{"source": "the supplement of paper PMC10933113", "note": "Structures can show the parent of a compound that is named as a salt. ± gives the uncertainty stated by the source."}
{"test_system": "THP-1", "assay": "CD86 surface expression induction over DMSO control (% over DMSO); higher = stronger dendritic cell activation", "details": "exposure time: 24 h", "experimental": "(§1)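 hCLAT-like CD54 and CD86 surface expression on THP1 cells after 24 h exposure at a single concentration (highest non-cytotoxic concentration, or 100-200 µM if not cytotoxic). Flow cytometry (iQue) was run on 5,000 live cells.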"}
{"compound": "Clc1nc(C(Cl)(Cl)Cl)c(Cl)c(Cl)c1Cl", "note": "[2,3,4,5-Tetrachloro-6-(trichloromethyl)pyridine] (10 µM)", "CD86 surface expression induction": "-11.6 ± 6.2"}
{"compound": "Oc1ccc2ccccc2c1N=Nc1ccccc1", "note": "[C.I. Solvent Yellow 14] (200 µM)", "CD86 surface expression induction": "3.18 ± 3.5"}
{"compound": "CC(C)NC(=O)c1ccc(C=O)cc1", "note": "[N-isopropyl-4-formylbenzamide] (100 µM)", "CD86 surface expression induction": "-3.04 ± 5.2"}
{"compound": "CCCCCCCCCCCCO", "note": "[1-Dodecanol] (100 µM)", "CD86 surface expression induction": "21.8 ± 27"}
{"compound": "N=C1C=CC(=C(c2ccc(N)cc2)c2ccc(N)cc2)C=C1", "note": "[C.I. Basic Red 9 monohydrochloride] (10 µM)", "CD86 surface expression induction": "-3.84 ± 5"}
{"compound": "Cc1ccc(O)c2ncccc12", "note": "[Tiliquinol] (10 µM)", "CD86 surface expression induction": "43.2 ± 60"}
{"compound": "CCCCCOc1ccccc1/C(=C\\SC)n1ccnc1", "note": "[Neticonazole] (100 µM)", "CD86 surface expression induction": "38.9 ± 22"}
{"compound": "Cc1ccc(O)c(-n2nc3ccccc3n2)c1", "note": "[2-(2H-Benzotriazol-2-yl)-4-methylphenol] (100 µM)", "CD86 surface expression induction": "-18.9 ± 28"}
{"compound": "O=[N+]([O-])c1cc(N(CCO)CCO)ccc1NCCO", "note": "(200 µM)", "CD86 surface expression induction": "-7.47 ± 11"}
{"test_system": "THP-1", "assay": "CD54 surface expression induction over DMSO control (% over DMSO); higher = stronger dendritic cell activation", "details": "exposure time: 24 h", "experimental": "as §1"}
{"compound": "O=CC(=O)c1ccccc1", "note": "[Phenyl glyoxal] (100 µM)", "CD54 surface expression induction": "-5.43 ± 7.7"}
{"compound": "C#CCN(C)CCCOc1ccc(Cl)cc1Cl", "note": "[Clorgyline hydrochloride] (100 µM)", "CD54 surface expression induction": "-7.99 ± 0.71"}
{"compound": "Oc1ccc2cc(SSc3ccc4cc(O)ccc4c3)ccc2c1", "note": "[6-Hydroxy-2-naphthyl disulfide] (100 µM)", "CD54 surface expression induction": "71.9 ± 1.4"}
{"compound": "Clc1nc(C(Cl)(Cl)Cl)c(Cl)c(Cl)c1Cl", "note": "[2,3,4,5-Tetrachloro-6-(trichloromethyl)pyridine] (10 µM)", "CD54 surface expression induction": "-4.98 ± 3.6"}
{"compound": "CC(C)(C)c1cc(O)c(C(C)(C)C)cc1O", "note": "[2,5-Di-tert-butylbenzene-1,4-diol] (100 µM)", "CD54 surface expression induction": "38.2 ± 50"}
{"compound": "CN(C)c1ccc(C(=C2C=CC(=[N+](C)C)C=C2)c2ccccc2)cc1", "note": "[Malachite green oxalate*] (10 µM)", "CD54 surface expression induction": "132 ± 20"}
{"compound": "CO[C@@]12[C@H](COC(N)=O)C3=C(C(=O)C(C)=C(N)C3=O)N1C[C@@H]1N[C@@H]12", "note": "[Mitomycin C] (100 µM)", "CD54 surface expression induction": "55.6 ± 52"}
{"compound": "Oc1ccc2ccccc2c1N=Nc1ccccc1", "note": "[C.I. Solvent Yellow 14] (200 µM)", "CD54 surface expression induction": "-0.27 ± 5.9"}
{"compound": "CC(C)NC(=O)c1ccc(C=O)cc1", "note": "[N-isopropyl-4-formylbenzamide] (100 µM)", "CD54 surface expression induction": "-11.6 ± 1.7"}
{"compound": "CCCCCCCCCCCCO", "note": "[1-Dodecanol] (100 µM)", "CD54 surface expression induction": "9.85 ± 8.8"}
{"compound": "Clc1ccc(C(Cn2ccnc2)OCc2ccc(Sc3ccccc3)cc2)c(Cl)c1", "note": "(stereo not given) [Fenticonazole nitrate] (100 µM)", "CD54 surface expression induction": "21.1 ± 8.7"}
{"compound": "CCCCCCC(C)O", "note": "(stereo not given) [2-Octanol] (200 µM)", "CD54 surface expression induction": "-1.7 ± 0.35"}
{"compound": "Nc1cc(Cl)c(O)c(Cl)c1", "note": "[4-Amino-2,6-dichlorophenol] (100 µM)", "CD54 surface expression induction": "18 ± 2"}
{"compound": "O=[N+]([O-])c1cc(Cl)c(Cl)c(Cl)c1Cl", "note": "[2,3,4,5-Tetrachloronitrobenzene] (10 µM)", "CD54 surface expression induction": "-4.73 ± 2.7"}
{"compound": "CC[C@@]1(O)C(=O)OCc2c1cc1n(c2=O)Cc2c-1nc1ccccc1c2/C=N/OC(C)(C)C", "note": "[Gimatecan] (10 µM)", "CD54 surface expression induction": "-15.7 ± 5"}
{"compound": "N=C1C=CC(=C(c2ccc(N)cc2)c2ccc(N)cc2)C=C1", "note": "[C.I. Basic Red 9 monohydrochloride] (10 µM)", "CD54 surface expression induction": "10.7 ± 6.1"}
{"compound": "CC/C=C\\C/C=C\\C/C=C\\CCCCCCCC(=O)OCC", "note": "[Ethyl linolenate] (10 µM)", "CD54 surface expression induction": "-3.84 ± 2.1"}
{"compound": "CCN(CC)CCOc1ccc2c(c1)C(=O)c1cc(OCCN(CC)CC)ccc1-2", "note": "[Tilorone] (200 µM)", "CD54 surface expression induction": "79.8 ± 17"}
{"compound": "Cc1cccc(N(C)C(=S)Oc2ccc3c(c2)C2CCC3C2)c1", "note": "(stereo not given) [Tolciclate] (100 µM)", "CD54 surface expression induction": "1.18 ± 1.2"}
{"compound": "O=C(OCc1ccccc1)c1ccc(O)cc1", "note": "[Benzylparaben] (100 µM)", "CD54 surface expression induction": "-6.45 ± 0.19"}
{"compound": "CCN(CC)CCSC(=O)C(c1ccccc1)c1ccccc1", "note": "[Thiphenamil] (200 µM)", "CD54 surface expression induction": "99.2 ± 12"}
{"compound": "CCCSS/C(CCO)=C(/C)N(C=O)Cc1cnc(C)nc1N", "note": "[Prosultiamine] (10 µM)", "CD54 surface expression induction": "-0.63 ± 2.5"}
{"compound": "Cc1c(C)n(CCN(C)C)c2ccc(C(=O)OCCN(C)C)cc12", "note": "[Amindocate] (100 µM)", "CD54 surface expression induction": "-6.56 ± 2.9"}
{"compound": "C=CC(=O)OCCCCCCOC(=O)C=C", "note": "[1,6-Hexanediol diacrylate] (100 µM)", "CD54 surface expression induction": "-4.54 ± 2.9"}
{"compound": "Cc1ccc(O)c2ncccc12", "note": "[Tiliquinol] (10 µM)", "CD54 surface expression induction": "26.6 ± 6.2"}
{"compound": "CNc1ccc(O)cc1", "note": "[4-(Methylamino)phenol Sulfate] (10 µM)", "CD54 surface expression induction": "17.6 ± 8.6"}
